# About 79,000 compounds went through this panel and 15% of them were active in at least one assay; those are over-represented in the sample as a whole. A number with no mark means an inactive call. Calls of active or inactive are those of the source. Rule as the data show it: active = growth inhibition above about 70%; inactive = the rest.
# Key:
# [1] = NCI Yeast Anticancer Drug Screen. Data for the rad50 strain (AID 155);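 also: 0% = growth of vehicle-only cultures of the same strain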; details: S. cerevisiae rad50 strain growth inhibition, hits give high values
# How it was run: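 Inhibition values express reduced yeast growth in compound-treated cultures relative to vehicle-treated controls.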
# [2] = NCI Yeast Anticancer Drug Screen. Data for the mec2-1 strain (AID 157); details: S. cerevisiae mec2-1 strain, hits give high values
# How it was run: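 Strain: mec2-1 (DNA repair/cell cycle alteration). Compound exposure, then growth measured; inhibition expressed relative to vehicle.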
# [3] = NCI Yeast Anticancer Drug Screen. Data for the sgs1 mgt1 strain (AID 161);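 also: 0% = growth of cultures given vehicle only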; details: S. cerevisiae sgs1 mgt1 strain, hits give high values
# How it was run: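 Mutant yeast exposed to compound; growth scored against vehicle-only wells.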
# [4] = NCI Yeast Anticancer Drug Screen. Data for the cln2 rad14 strain (AID 165);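 also: 0% = growth equal to vehicle treated cultures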; details: S. cerevisiae cln2 rad14 strain, hits give high values
# How it was run: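 Compounds are applied to the cln2 rad14 yeast strain, and growth is then compared with that of vehicle-treated cultures to give inhibition.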
# [5] = NCI Yeast Anticancer Drug Screen. Data for the bub3 strain (AID 167); details: S. cerevisiae bub3 mutant strain, hits give high values
# How it was run: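 Steps: expose the mutant yeast strain to compound; grow alongside vehicle-treated cultures; measure growth; express inhibition against the vehicle cultures.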
# [6] = NCI Yeast Anticancer Drug Screen. Data for the mlh1 rad18 strain (AID 175); details: S. cerevisiae mlh1 rad18 strain growth inhibition, hits give high values
# How it was run: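 Read-out is yeast growth inhibition, calculated against vehicle-only controls. The compound was applied to a strain engineered with DNA damage repair alterations.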
# [7] = at 5.0 µM (retest, dose inferred, filed as 0.5)
# [8] = at 50.0 µM (retest, dose inferred, filed as 5.0)
Structure (SMILES),"growth inhibition [1, 7]","growth inhibition [1, 8]",growth inhibition ([1]; at 50.0 µM),"growth inhibition [2, 7]","growth inhibition [2, 8]",growth inhibition ([2]; at 50.0 µM),"growth inhibition [3, 7]","growth inhibition [3, 8]",growth inhibition ([3]; at 50.0 µM),"growth inhibition [4, 7]","growth inhibition [4, 8]",growth inhibition ([4]; at 50.0 µM),"growth inhibition [5, 7]","growth inhibition [5, 8]",growth inhibition ([5]; at 50.0 µM),"growth inhibition [6, 7]","growth inhibition [6, 8]",growth inhibition ([6]; at 50.0 µM)
Clc1nn2nnnc2c2ccccc12,-133%,87% (active),80.2% (active),-35%,82% (active),81.2% (active),-46%,65%,51.5%,-51%,24%,-31.6%,-51%,77% (active),65%,-102%,74% (active),73.8% (active)
CCCC12C=C(OC)C(=O)C=C1OC(c1ccc3c(c1)OCO3)C2C (configuration not stated),0%,55%,43.9%,-2%,81% (active),70.8% (active),0%,86% (active),80.8% (active),-6%,53%,64.8%,19%,89% (active),79.3% (active),-4%,70% (active),55.1%
Cc1cc(NS(=O)(=O)c2ccc(NCc3c4ccccc4nc4cc(Cl)ccc34)cc2)no1,26%,97% (active),98.2% (active),22%,99% (active),98.5% (active),27%,99% (active),98.5% (active),6%,97% (active),97.3% (active),25%,99% (active),96.2% (active),9%,97% (active),98.2% (active)
S=C=NCCCCCCN=C=S,36%,99% (active),99.6% (active),41%,99% (active),99.5% (active),59%,99% (active),99.3% (active),21%,99% (active),99.3% (active),58%,99% (active),99.3% (active),79% (active),99% (active),99.2% (active)
O=S(=O)(Nc1ccccc1C(F)(F)F)c1ccc(F)cc1,-23%,49%,80.6% (active),6%,59%,46.5%,-11%,43%,56.4%,-21%,69%,33.4%,-16%,61%,35.4%,-13%,83% (active),80.2% (active)
OC1c2cccn2-c2cc(Cl)ccc2SC1c1ccccc1 (configuration not stated),2%,97% (active),97% (active),1%,98% (active),82.3% (active),15%,97% (active),96.2% (active),-7%,97% (active),93.2% (active),24%,97% (active),95.6% (active),8%,97% (active),94.8% (active)
CCN(CC)CCCCCCNc1cc(C)cc2ccc(C)nc12,8%,59%,65.8%,0%,22%,45.7%,11%,58%,39.1%,0%,36%,8.2%,7%,62%,79.7% (active),21%,40%,47.5%
CCCCOC(=O)C(C)OC(=O)NNc1ccccc1 (configuration not stated),10%,51%,48.2%,0%,12%,36%,1%,39%,36%,7%,34%,36.7%,9%,88% (active),99% (active),6%,87% (active),67%
CCCCCCCCC(=O)NCCCNCCCNC(=O)CCCCCCCC,-17%,-17%,69%,-18%,-18%,50.2%,-4%,-4%,66.3%,-22%,-22%,92.2% (active),-28%,-28%,90.8% (active),-11%,-11%,89.3% (active)

# From PubChem BioAssay (NCI)
